Structures are written as SMILES. ± gives the standard deviation of the averaged measurements.

The values below come from the supplement of paper PMC6992640.

One test deals with HCI03 (cells of an ER-positive luminal breast cancer xenograft). Put plainly: cell viability (% of vehicle); higher = less cytotoxic. The conditions noted are these: 10 µM; 72 h.
Another test deals with HCI09 (cells of a triple-negative luminal androgen receptor type breast cancer xenograft). The description is as above. The settings on record: 10 µM; 72 h.
In a further test the test system is HCI11 (cells of an ER-positive luminal breast cancer xenograft). Described as above. The conditions noted are these: 10 µM; 72 h.
The subject of a further test is HCI13 (cells of an ER-positive luminal breast cancer xenograft). The test is described as above. The conditions noted are these: 10 µM; 72 h.
Another test concerns HCI16 (cells of a triple-negative basal-like breast cancer xenograft). The test is described as above. The settings on record: 10 µM; 72 h.
Test [1] deals with UCD52 (cells of a triple-negative basal-like breast cancer xenograft). The description is as above. The conditions noted are these: 10 µM; 72 h.
In the next test the test system is WHIM2 (cells of a triple-negative basal-like breast cancer xenograft). The description is as above. The settings on record: 10 µM; 72 h.
The next test deals with WHIM30 (cells of a triple-negative basal-like breast cancer xenograft). Described as above. The conditions noted are these: 10 µM; 72 h.
Test [2] relates to HCI01 (cells of a triple-negative basal-like breast cancer xenograft). Described as above. The conditions noted are these: 10 µM; 72 h.
Test [3] relates to HCI01. Nature of the test: cell viability of combination (% of vehicle); higher = less cytotoxic. The conditions noted are these: 1 µM; 72 h; partner dose: 10 nM. The protocol:
(§1)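 PDX cells were treated for 72 h with each drug at 1 µM plus carfilzomib (10 nM; 100 nM for WHIM2). Luciferase viability is expressed as percent of vehicle.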

Test [4] concerns UCD52. The test is described as above. The settings on record: 1 µM; 72 h; partner dose: 10 nM. The procedure: as §1

Consider `CC[C@]1(O)C[C@H]2CN(CCc3c([nH]c4ccccc34)[C@@](C(=O)OC)(c3cc4c(cc3OC)N(C=O)[C@H]3[C@@](O)(C(=O)OC)C(OC(C)=O)[C@]5(CC)C=CCN6CC[C@]43C65)C2)C1.O=S(=O)(O)O` (stereo not given in full) [Vincristine], for which the cell viability in the test on HCI03 is 111; with HCI09, 91.3 ± 26; in the test with HCI11 it was 112; with HCI13, 42.2 ± 2.8; in the test on HCI16, 200; with UCD52 [1], 85.1 ± 13. For the same compound, the results for the cell viability with WHIM2 and with WHIM30 were 90.5 ± 12 and 153 ± 16, respectively.

Turning to `Nc1ccccc1NC(=O)c1ccc(CNC(=O)OCc2cccnc2)cc1` [Entinostat (MS-275,SNDX-275)], the cell viability worked out at 109 in the test with HCI03, 119 ± 130 in the test with HCI09, 58.7 ± 7.4 in the test on HCI13 and 75.7 ± 17 in the test with WHIM2.

With `O=c1[nH]c(=O)n(C2CC(O)C(CO)O2)cc1I` (stereo not given) [Idoxuridine], the cell viability in the test with HCI01 [2] was 165 ± 77; in the test on HCI09, 106 ± 8.6; in the test on HCI11 it was 106; in the test on HCI16 it was 129; in the test with UCD52 [1] it was 112 ± 6.1; with WHIM30, 116.3 ± 1.1.

Take `CN(C)Cc1c(C(=O)NCCOc2ccc(C(=O)NO)cc2)oc2ccccc12`: the cell viability in the test on HCI03 came out at 128; in the test on HCI09, 70.8 ± 49; in the test with HCI11, 9.68; in the test with HCI13 it was 56.1 ± 17; in the test with WHIM2, 80.6 ± 8.5.

Consider `CC(=O)OCC(=O)C1CCC2C3CCC4=CC(=O)CCC4(C)C3CCC12C` (stereo not given) [Deoxycorticosterone acetate], for which the cell viability turned out to be 132 with HCI03; 95.7 ± 46 in the test with HCI09; 112 in the test with HCI11; 141 ± 23 in the test with HCI13; 135 in the test with HCI16; 139 ± 19 in the test on UCD52 [1]. Besides, the results for the cell viability in the test on WHIM2 and with WHIM30 were 140 ± 10 and 164 ± 12, respectively.

Turning to `CCC(CO)Nc1nc(NCc2ccccc2)c2ncn(C(C)C)c2n1` (stereo not given) [Roscovitine (Seliciclib,CYC202)], the cell viability with HCI01 [2] amounted to 80.4 ± 47; in the test with HCI09, 55.1 ± 22; with HCI11, 176; in the test on HCI13 it was 77.4 ± 2.6; in the test with HCI16, 138; in the test with UCD52 [1] it was 145 ± 25. Besides, the cell viability in the test on WHIM2 came out at 90.4 ± 1.3; in the test on WHIM30, 123 ± 4.2.

Regarding `CCCc1nc(C(C)(C)O)c(C(=O)OCc2oc(=O)oc2C)n1Cc1ccc(-c2ccccc2-c2nn[nH]n2)cc1` [Olmesartan medoxomil], the cell viability was 150 in the test on HCI03; 110 ± 1.2 with HCI09; 162 in the test on HCI11; 128 ± 2.5 in the test on HCI13; 182 in the test with HCI16; 168 ± 28 in the test on UCD52 [1]. The figures for the cell viability in the test with WHIM2 and in the test with WHIM30 were 105 ± 20 and 177 ± 30, respectively.

Regarding `Cn1cnc2c(F)c(Nc3ccc(Br)cc3Cl)c(C(=O)NOCCO)cc21` [AZD6244 (Selumetinib)], the cell viability in the test with HCI03 is 83.9; with HCI09, 82.9 ± 23; with HCI11, 112; with HCI13 it was 92.21 ± 0.79; in the test with UCD52 [1] it was 84.4 ± 13; with WHIM2, 79.7 ± 8.5.

On to `Cl.Nc1ccc(N=Nc2ccccc2)c(N)n1` [Phenazopyridine HCl], for which the cell viability was found to be 196 ± 12 in the test on HCI01 [2], 136 with HCI11, 200 in the test with HCI16 and 191 ± 47 in the test with WHIM2.

Take `CC12CCC(=O)C=C1C1CC1C1C2CCC2(C)C1C1CC1C21CCC(=O)O1` (stereo not given) [Drospirenone]: the cell viability in the test on HCI03 came to 150; in the test with HCI09 it was 178 ± 190; with HCI13 it was 84.8 ± 24; in the test with WHIM2 it was 39.5 ± 12.

With `CCCCOc1ccc(CC(=O)NO)cc1` [Bufexamac], the cell viability stood at 182.8 ± 1.2 in the test on HCI01 [2]; 140 ± 6.6 in the test on HCI09; 173 in the test with HCI11; 141 ± 35 in the test on HCI13; 148 ± 29 in the test with UCD52 [1]; 112 ± 2.7 in the test on WHIM2. This compound also registered a cell viability in the test on WHIM30 of 102 ± 3.6.

Consider `Cc1nnc(C(C)C)n1C1CC2CCC(C1)N2CCC(NC(=O)C1CCC(F)(F)CC1)c1ccccc1` (stereo not given) [Maraviroc], for which the cell viability in the test on HCI01 [2] turned out to be 110 ± 12; with HCI09, 95.9 ± 3.6; with HCI11, 129; in the test with HCI13, 73.7 ± 15; in the test on HCI16, 163; in the test with UCD52 [1], 88.8 ± 1.3. Further, the cell viability is 91.4 ± 26 in the test with WHIM2 and 123 ± 18 with WHIM30.

On to `O=C(CCCCCCNC(=O)c1cnc(N(c2ccccc2)c2ccccc2)nc1)NO` [Rocilinostat (ACY-1215)], for which the cell viability in the test on HCI03 was determined as 108; with HCI09 it was 45.1 ± 28; in the test on HCI13, 49.3 ± 7.8; in the test with WHIM2, 51.2 ± 8.8.

Regarding `C=C1C(=CC=C2CCCC3(C)C2CCC3C(C)CCCC(C)C)CC(O)CC1O` (stereo not given) [Alfacalcidol] + CC(C)C[C@H](NC(=O)[C@H](CCc1ccccc1)NC(=O)CN1CCOCC1)C(=O)N[C@@H](Cc1ccccc1)C(=O)N[C@@H](CC(C)C)C(=O)[C@@]1(C)CO1 [Carfilzomib], the results for the “cell viability of combination” value in the test on HCI01 [3] and in the test with UCD52 [4] were 55.4 and 41, respectively.

As for `CN(C)c1ccc(O)c2c1CC1CC3C(N(C)C)C(=O)C(C(N)=O)=C(O)C3(O)C(=O)C1=C2O.Cl` (stereo not given) [Minocycline HCl] + CC(C)C[C@H](NC(=O)[C@H](CCc1ccccc1)NC(=O)CN1CCOCC1)C(=O)N[C@@H](Cc1ccccc1)C(=O)N[C@@H](CC(C)C)C(=O)[C@@]1(C)CO1 [Carfilzomib], the “cell viability of combination” value with HCI01 [3] was 83.9; with UCD52 [4] it was 65.9.

For `Br.Cc1ccc(Sc2ccccc2N2CCNCC2)c(C)c1` + CC(C)C[C@H](NC(=O)[C@H](CCc1ccccc1)NC(=O)CN1CCOCC1)C(=O)N[C@@H](Cc1ccccc1)C(=O)N[C@@H](CC(C)C)C(=O)[C@@]1(C)CO1 [Carfilzomib], the “cell viability of combination” value in the test with HCI01 [3] is 98.3; with UCD52 [4] it was 50.8.

Regarding `CNC(=O)c1ccccc1Sc1ccc2c(C=Cc3ccccn3)n[nH]c2c1`, the cell viability in the test on HCI11 is 158; in the test on HCI16, 150; in the test with UCD52 [1] it was 191 ± 4.7.

As to `CC(=O)Oc1ccccc1C(=O)Nc1ncc([N+](=O)[O-])s1` [Nitazoxanide], the cell viability with HCI09 was determined as 161 ± 140; with HCI11, 168; with HCI16, 128; in the test with UCD52 [1], 154 ± 8.6.

With `Cn1nnc(-c2ccc(-c3ccc(N4CC(CO)OC4=O)cc3F)cn2)n1` (stereo not given) [Tedizolid], the cell viability was determined as 107 in the test with HCI11, 170 with HCI16 and 157 ± 57 in the test with WHIM2.

Take `COc1cc2c(Nc3ccc(Br)cc3F)ncnc2cc1OCC1CCN(C)CC1` [Vandetanib (ZD6474)] + CC(C)C[C@H](NC(=O)[C@H](CCc1ccccc1)NC(=O)CN1CCOCC1)C(=O)N[C@@H](Cc1ccccc1)C(=O)N[C@@H](CC(C)C)C(=O)[C@@]1(C)CO1 [Carfilzomib]: the “cell viability of combination” value with HCI01 [3] came out at 64.1; in the test on UCD52 [4] it was 39.4.

Take `COc1cc(C(=O)NS(=O)(=O)c2ccccc2C)ccc1Cc1cn(C)c2ccc(NC(=O)OC3CCCC3)cc12` [Zafirlukast] + CC(C)C[C@H](NC(=O)[C@H](CCc1ccccc1)NC(=O)CN1CCOCC1)C(=O)N[C@@H](Cc1ccccc1)C(=O)N[C@@H](CC(C)C)C(=O)[C@@]1(C)CO1 [Carfilzomib]: the “cell viability of combination” value in the test on HCI01 [3] stood at 83.2; with UCD52 [4], 65.

As for `O=c1c(-c2ccc(O)cc2)coc2cc(O)cc(O)c12` [Genistein], the cell viability turned out to be 160 in the test on HCI03; 129 in the test on HCI11; 183 in the test with HCI16; 189 ± 34 with UCD52 [1]; 121 ± 5.2 in the test on WHIM2.
